Source: PubChem
GLD-1 TGE inh: GLD-1/TGE RNA complex disruptors, primary screen, biochemical, fluorescence polarization; Female germline-specific tumor suppressor gld-1 (Caenorhabditis elegans), Q17339; purified GLD-1 + fluorescein TGE RNA; inhibition, % at 5.96 µM; 320,000 compounds, 0.44% hits;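 active means percent inhibition above a per-plate cutoff, the plate mean of test compounds plus 3 SD, cut at about 30% in these data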;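 further: 0% = DMSO wells with GLD-1 and probe and 100% = wells lacking GLD-1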
Bcl-xL primary: inhibitors of human Bcl-xL, primary screen, biochemical, fluorescence polarization, HTS; Bcl-2-like protein 1 (Homo sapiens), Q07817; GST-Bcl-xL / FITC-Bim BH3 peptide fluorescence polarization; 320,000 compounds, 0.7% hits; inhibition, % at 10.9 µM;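 active means inhibition above the mean of all tested compounds plus 3 SD, cutoff set per campaign, cut at about 30% in these data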;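 further: 0% = DMSO wells and 100% = unlabeled Bim-BH3 peptide competitor; inhibitors lower millipolarization by displacing the labeled peptide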
Target sequence (Q07817 whole entry, looked up): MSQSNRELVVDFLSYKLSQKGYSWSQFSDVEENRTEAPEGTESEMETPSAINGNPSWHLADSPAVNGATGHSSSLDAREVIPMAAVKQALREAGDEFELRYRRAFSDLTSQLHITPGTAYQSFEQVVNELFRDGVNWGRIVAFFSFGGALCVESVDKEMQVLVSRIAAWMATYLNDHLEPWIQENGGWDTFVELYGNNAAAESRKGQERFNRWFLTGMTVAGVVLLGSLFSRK
MEX-5 binding: MEX-5 zinc finger RNA-binding disruptors – biochemical, C. elegans, fluorescence polarization, MLPCN library, primary screen. Zinc finger protein mex-5 (Caenorhabditis elegans), Q9XUB2. MEX-5/FITC-TCR2 RNA binding; active compounds read low. activity score (negative = inhibition of binding), % at 10 µM. 300,000 compounds, 0.38% hits. AID 1832, 2009;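 active means inhibition past about -25% in most replicates, and total fluorescence under double the plate's negative control median, limit read from the data; inconclusive means replicates evenly split on the limit, or fluorescence at least double controls; inactive means too little inhibition in most replicates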;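 further: 0% = DMSO and -100% = 5 µM competing unlabeled TCR2 RNA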
EBV gp42 inh: Epstein-Barr virus gp42 inhibitors, primary screen, biochemical, uHTS, fluorescence polarization; Glycoprotein 42 (Epstein-Barr virus (strain AG876)), Q1HVG2; Fluorescence polarization binding assay, mP read-out; inhibition, % (tested at 21.74 µM); 220,000 compounds, 0.42% hits; AID 1085, 2008; in the data active means inhibition above about 50%
Target sequence (Q1HVG2 whole entry, looked up): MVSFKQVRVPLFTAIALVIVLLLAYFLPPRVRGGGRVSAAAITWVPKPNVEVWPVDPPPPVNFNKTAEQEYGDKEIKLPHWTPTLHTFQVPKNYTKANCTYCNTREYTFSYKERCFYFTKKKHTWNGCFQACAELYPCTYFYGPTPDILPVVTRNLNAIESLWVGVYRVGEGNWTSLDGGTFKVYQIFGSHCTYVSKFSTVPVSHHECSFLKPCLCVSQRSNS
MCL1-BIM inh: inhibitors of MCL1 binding to BIM-BH3, primary screen, biochemical, fluorescence polarization; Induced myeloid leukemia cell differentiation protein Mcl-1 (Homo sapiens), Q07820; GST-MCL1 / FITC-Bim-BH3 fluorescence polarization; inhibition, % at 10.9 µM; 320,000 compounds, 0.68% hits; AID 2057, 2009;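 active means inhibition above the mean inhibition of all tested compounds plus 3 SD, set per campaign, cut at about 40% in these data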;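 further: 0% = DMSO wells and 100% = unlabeled Bim-BH3 peptide control; higher means more loss of mP so more displacement of Bim peptide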
E coli Lon inh: inhibitors of E. coli Lon protease, primary screen, biochemical, fluorescence polarization. AID 602123, 2011. inhibition, % at 7.94 µM. purified E. coli Lon protease. 360,000 compounds, 0.42% hits. P0A9M0; in the data active means inhibition above about 13%, passing the limit was not always enough;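 further: 0% = enzyme with probe and DMSO and 100% = no enzyme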
BCLXL inh confirm: Bcl-xL inhibitors blocking Bim BH3 binding, confirmation, counter-screen for MCL1 inhibitor project, biochemical, fluorescence polarization; AID 2166, 2009; shares compounds with MCL1-BIM inh; 1,700 compounds, 54% hits; GST-Bcl-xL / FITC-Bim BH3 peptide FP binding; inhibition, % at 10.9 µM;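 active means inhibition above a cutoff equal to the mean inhibition of all tested compounds plus 3 SD, cut at about 30% in these data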;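 further: 0% = DMSO wells and 100% = unlabeled Bim BH3 control peptide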
MCL1 inh confirm: inhibitors of MCL1 binding to BIM-BH3, confirmation, biochemical, fluorescence polarization, triplicate; shares compounds with MCL1-BIM inh; GST-MCL1 / FITC-Bim-BH3 fluorescence polarization; inhibition, % at 10.9 µM; 1,700 compounds, 61% hits; AID 2168, 2009;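 active means inhibition above the average of all tested compounds plus 3 SD, cut at about 40% in these data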;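 further: 0% = DMSO wells and 100% = unlabeled Bim-BH3 control peptide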
* marks the source's active call; other numbers are inactive results. Hits are enriched below; roughly 1.4% of the tested compounds scored in any of these assays.

Screening CN1CCN(C(=O)C(=O)c2cn(CC(=O)N3CCCCCC3)c3ccccc23)CC1 returned E coli Lon inh -0.9.
For CC(=O)Oc1ccc2c(c1)O/C(=C\c1ccncc1)C2=O the results were GLD-1 TGE inh 92.6*, Bcl-xL primary 125.9*, MEX-5 binding inconclusive, EBV gp42 inh 77.1*, MCL1-BIM inh 151.2*, E coli Lon inh 79.0*, BCLXL inh confirm 89.7* and MCL1 inh confirm 115.3*.
Screening CCOC(=O)c1ccc(S(=O)(=O)NNc2ccc(C(F)(F)F)cn2)cc1 returned GLD-1 TGE inh 4.5 and E coli Lon inh -12.1.
O=S(=O)(c1ccccc1F)N1CCN(Cc2cc3c(cc2Br)OCCO3)CC1 was read as GLD-1 TGE inh 3.5, Bcl-xL primary -9.1, MCL1-BIM inh -6.7 and E coli Lon inh -5.3.
Screening CC(NC(=O)CN1C(=O)NC(C)(c2cccc3ccccc23)C1=O)c1ccccc1 (centres undefined) returned GLD-1 TGE inh -4.8, Bcl-xL primary -0.2, MEX-5 binding 1.8, MCL1-BIM inh -4.4 and E coli Lon inh 4.0.
For COC(=O)C1CN(Cc2ccccc2)C(=O)C1=O (centres undefined) the results were E coli Lon inh -12.2.
For O=C(O)Cc1ccc(N=Nc2c(O)c(C(=O)O)cc3ccccc23)cc1 the results were GLD-1 TGE inh 5.7, Bcl-xL primary 25.8, MEX-5 binding -1.9, EBV gp42 inh -2.1, MCL1-BIM inh 43.2*, E coli Lon inh 15.3, BCLXL inh confirm 37.3* and MCL1 inh confirm 70.3*.
For CC(=O)Nc1sc2c(c1C#N)CCN(Cc1ccccc1)C2 the results were GLD-1 TGE inh 27.6, Bcl-xL primary 9.1, MEX-5 binding -10.8, MCL1-BIM inh 6.8 and E coli Lon inh 1.1.
Screening COc1ccc(NC(C)=O)cc1S(=O)(=O)N1CCn2cccc2C1C (centres undefined) returned GLD-1 TGE inh 2.6, Bcl-xL primary 12.0, MCL1-BIM inh 7.8 and E coli Lon inh 0.0.
For COc1ccc(C(=O)N/N=C/c2cc3ccccc3[nH]c2=S)cc1 the results were GLD-1 TGE inh 10.9, Bcl-xL primary 17.4, MEX-5 binding -0.4, EBV gp42 inh 3.9, MCL1-BIM inh 44.4*, E coli Lon inh 6.7, BCLXL inh confirm 6.9 and MCL1 inh confirm 28.2.
`COc1ccc(NC(=O)CN(C)C(=O)c2sc3cc(Cl)ccc3c2Cl)cc1` gave GLD-1 TGE inh -1.1, Bcl-xL primary 1.0, MEX-5 binding 0.0, MCL1-BIM inh 7.8 and E coli Lon inh 0.0.
For Cc1cc(NC(=O)CSc2nc3cc(C(=O)NCCCOC(C)C)ccc3c(=O)n2Cc2ccco2)no1 the results were GLD-1 TGE inh 11.3, Bcl-xL primary 2.6, MEX-5 binding 1.0, EBV gp42 inh -9.5, MCL1-BIM inh -1.6 and E coli Lon inh 2.2.
For COc1cccc(-n2nc3c(=S)[nH]nc(C)c3c2C)c1 the results were GLD-1 TGE inh -4.0, Bcl-xL primary 3.1, MEX-5 binding -6.6, EBV gp42 inh -11.2, MCL1-BIM inh 6.2 and E coli Lon inh -4.3.
Screening CC(=O)Oc1ccc(C(=O)O)cc1OC(C)=O returned GLD-1 TGE inh 2.8, Bcl-xL primary 5.5, MEX-5 binding -1.0, EBV gp42 inh -0.1, MCL1-BIM inh 1.7 and E coli Lon inh 4.3.
For O=C(Nc1ccc(F)cc1F)c1noc2c1CCC2 the results were GLD-1 TGE inh 4.5, Bcl-xL primary 11.9, MEX-5 binding 0.2, EBV gp42 inh 25.2, MCL1-BIM inh 46.5*, E coli Lon inh -7.0, BCLXL inh confirm 18.6 and MCL1 inh confirm 66.0*.
Screening CCOC(=O)c1cnc(-n2[nH]c(C)cc2=O)[nH]c1=O returned GLD-1 TGE inh -4.4, Bcl-xL primary 0.9, MEX-5 binding 0.1, EBV gp42 inh 8.7, MCL1-BIM inh 74.0*, E coli Lon inh -1.8, BCLXL inh confirm 5.0 and MCL1 inh confirm 81.1*.
`O=C1c2cccc(O)c2C(=O)c2c(O)cc(CO)cc21` gave GLD-1 TGE inh 81.0*, Bcl-xL primary 93.2*, MEX-5 binding -8.7, MCL1-BIM inh 100.0*, BCLXL inh confirm 80.7* and MCL1 inh confirm 99.8*.
For Cc1cc(C)c(C2=CC(c3ccccc3)n3ncnc3N2)cc1C (centres undefined) the results were GLD-1 TGE inh 8.6, Bcl-xL primary 5.1, MEX-5 binding -1.4 and MCL1-BIM inh -0.9.
Screening Cc1c(Cl)cnc(NC(=O)COC(=O)c2ccc([N+](=O)[O-])s2)c1Cl returned GLD-1 TGE inh 18.7, Bcl-xL primary 41.5*, MEX-5 binding 0.4, EBV gp42 inh 43.5, MCL1-BIM inh 60.5*, E coli Lon inh -1.1, BCLXL inh confirm 34.2* and MCL1 inh confirm 47.9*.
For COCCN(CCOC)Cc1c(O)ccc2c1O/C(=C\c1ccco1)C2=O the results were GLD-1 TGE inh 72.3*, Bcl-xL primary 106.0*, MEX-5 binding inconclusive, MCL1-BIM inh 109.7*, E coli Lon inh -0.4, BCLXL inh confirm 106.7* and MCL1 inh confirm 117.6*.
`N#CC1=C(N)C(C#N)(C#N)C(c2cccnc2)C2CC(c3ccccc3)CC=C12` (centres undefined) gave GLD-1 TGE inh 103.4*, Bcl-xL primary 110.0*, MEX-5 binding 2.8, EBV gp42 inh 22.9, MCL1-BIM inh 135.2*, E coli Lon inh 18.1*, BCLXL inh confirm 10.7 and MCL1 inh confirm 14.0.
Cc1ccc(N2C(=O)c3cccc4c(N5CCN(C)CC5)ccc(c34)C2=O)c2cccnc12 was read as GLD-1 TGE inh 137.4*, Bcl-xL primary active, MEX-5 binding -58.3*, EBV gp42 inh 159.3*, MCL1-BIM inh active, BCLXL inh confirm active and MCL1 inh confirm active.
